Compound activity deposited in PubChem BioAssay by several laboratories.
Sampled rows, rich in hits. Any-hit rate of the full collection: about 5.4%.
Beta apoptosis: beta cell apoptosis inhibition; AID 435005; INS-1E cytokine-induced death, ATP luminescence, 48 h; percent of positive-control rescue, neutral wells zero; 300,000 tested, 0.8% active; protection from apoptosis, % (concentration not given with the values);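 active = Every replicate reaches about 75%, or at least half do and their mean reaches it too, limit read from the data; inconclusive = At least half of replicates reach the limit but their mean does not; inactive = Under half of replicates reach the limit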;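 note: 0% = cytokine-treated negative control wells and 100% = positive control rescue; higher means more ATP so stronger rescue from cytokine killing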
Mdm2 MdmX PPI: disrupts the human Mdm2-MdmX interaction; 330,000 tested, 3% active; SaOS-2 split-luciferase Mdm2/MdmX complementation, luminescence; O15151+Q00987; inhibition, % at 8 µM;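 active = inhibition of at least 50% at 8 µM in the primary screen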
Target sequence (O15151 whole entry, looked up): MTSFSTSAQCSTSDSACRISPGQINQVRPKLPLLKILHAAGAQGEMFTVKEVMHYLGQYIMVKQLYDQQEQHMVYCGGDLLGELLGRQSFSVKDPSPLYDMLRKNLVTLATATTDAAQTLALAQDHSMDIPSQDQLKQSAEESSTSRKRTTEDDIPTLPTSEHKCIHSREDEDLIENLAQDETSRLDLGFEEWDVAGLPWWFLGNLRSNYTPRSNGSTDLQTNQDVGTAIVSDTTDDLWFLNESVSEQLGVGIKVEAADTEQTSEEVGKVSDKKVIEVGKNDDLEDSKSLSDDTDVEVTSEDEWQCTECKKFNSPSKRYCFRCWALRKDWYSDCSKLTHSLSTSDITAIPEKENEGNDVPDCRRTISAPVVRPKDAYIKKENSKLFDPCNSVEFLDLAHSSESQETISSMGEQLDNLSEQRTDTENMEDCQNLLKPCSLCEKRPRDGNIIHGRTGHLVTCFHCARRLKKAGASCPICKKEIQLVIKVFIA
Target sequence (Q00987 whole entry, looked up): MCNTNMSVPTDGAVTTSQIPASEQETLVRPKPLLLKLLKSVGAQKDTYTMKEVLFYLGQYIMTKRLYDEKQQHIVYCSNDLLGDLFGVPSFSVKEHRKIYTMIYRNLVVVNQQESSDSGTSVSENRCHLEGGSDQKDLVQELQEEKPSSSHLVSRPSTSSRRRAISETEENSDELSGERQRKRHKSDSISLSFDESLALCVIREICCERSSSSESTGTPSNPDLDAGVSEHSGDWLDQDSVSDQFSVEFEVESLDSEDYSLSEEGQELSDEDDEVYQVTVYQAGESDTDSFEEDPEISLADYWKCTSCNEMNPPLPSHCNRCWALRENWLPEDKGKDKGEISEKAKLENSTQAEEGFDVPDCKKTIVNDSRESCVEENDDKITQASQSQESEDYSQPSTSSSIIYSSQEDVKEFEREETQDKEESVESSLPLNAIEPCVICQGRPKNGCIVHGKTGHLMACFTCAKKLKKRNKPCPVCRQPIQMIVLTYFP
Calb FLC: C. albicans growth modulation with fluconazole; C. albicans CaCi-2 (fluconazole-resistant clinical isolate) + fluconazole, Alamar Blue growth, 48 h; growth inhibition, % (no concentration beside the values); 300,000 tested, 0.57% active;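 active = growth inhibition above about 58% in most replicates, limit read from the data, passing the limit was not always enough; inconclusive = exactly half the replicates above a set limit; inactive = most replicates below a set limit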;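 note: all wells also contain fluconazole at 8 µg/ml as a sub-toxic cotreatment; 0% = median of DMSO wells and 100% = median of geldanamycin control wells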
CSC inhib: cancer stem cell inhibition; AID 2717; inhibition, % at 7.5 µM; 300,000 tested, 1.1% active; cancer stem cell-like cells viability, luminescence; in the data active = inhibition above about 75%; inconclusive = no clear call, values can overlap the other calls; tested in HMLE shEcad cells
MPTP block: inhibitors of mitochondrial permeability transition pore | isolated mouse mitochondria, Ca2+ swelling absorbance, 30 min | AID 602449 | 360,000 tested, 1.4% active | inhibition, % at 10 µM;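 active = inhibition of 50% or more, scaled per plate between neutral and stimulator controls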;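 note: 0% = DMSO wells given calcium and 100% = 1 mM EGTA wells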
SKKanGAS inh: inhibitors of SKKanGAS S. pyogenes growth in kanamycin (SK-promoter or general growth effect); inhibition, % at 7.5 µM; BacTiter-Glo, 6 h; AID 1662; 300,000 tested, 1.3% active;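 active = mean replicate score, as percent of positive control median, at least 50; inconclusive = mean below 50 but one replicate at or above 50; inactive = mean and every replicate below 50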;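 note: strain carries kanamycin resistance gene driven by streptokinase promoter and grows in 40 µg/ml kanamycin; loss of luminescence reflects streptokinase promoter inhibition or plain growth inhibition; 0% = median of DMSO wells and 100% = positive control at its reference dose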
The depositor's hits bear a star; ? = inconclusive; . = not tested or not shown.

SMILES	Beta apoptosis	Mdm2 MdmX PPI	Calb FLC	CSC inhib	MPTP block	SKKanGAS inh
O=C(NCc1ccccn1)C(=O)Nc1nc(C23CC4CC(CC(C4)C2)C3)cs1	39	31	-10	25	2	75*
c1ccc(-c2cn(-c3ccccc3)c3ncnc(N4CCCCC4)c23)cc1	3	21	-6	71	26	67*
COc1ccc(CCN(C)CCC(=O)Nc2c(C)cc(C)cc2C)cc1OC	-5	-2	3	-17	-1	-2
Cc1ccc(C(=O)c2oc3nc(C)cc(C)c3c2N)cc1	9	-18	121*	-5	1	-4
COc1cccc(-n2c(C)cc(/C=C3/C(=N)N4C(=NC3=O)SN=C4S(C)(=O)=O)c2C)c1	1	-19	48	10	12	69*
Cc1nnc(SCC2=C(C(=O)O)N3C(=O)C(NC(=O)COc4ccc(F)cc4)C3SC2)s1 (configuration not stated)	-5	2	.	1	-3	.
O=C(CCNC(=O)c1ccc(Br)cc1)Nc1nccs1	-1	2	112*	-8	0	0
COC(=O)c1ccc2c(=O)n(-c3ccccc3)c(SCN3C(=O)c4ccccc4C3=O)nc2c1	106*	4	2	-5	-1	8
Cc1cccc2sc(NNC(=O)c3ccc(S(=O)(=O)N4CCCC(C)C4)cc3)nc12 (configuration not stated)	102*	.	-1	128*	25	91*
Cc1noc2ncnc(Sc3ccc(Cl)cc3)c12	-49	19	86*	51	-1	-2
O=C(CSc1nnc(-c2ccccc2O)n1Cc1ccccc1)NNC(=O)c1ccccc1O	-2	32	?	133*	3	8
Cc1nnc(SCC2=C(C(=O)O)N3C(=O)C(NC(=O)Cn4nc(C(F)F)cc4C)C3SC2)s1 (configuration not stated)	-1	6	3	-3	0	112*
Cc1cc(C)cc(-n2ncc3c2CCCC3NC(=O)c2cc(C)n(C)n2)c1 (configuration not stated)	4	15	14	-3	1	10
O=C(NCc1ccccc1)c1onc(CSc2ccccc2)c1C(=O)NCc1ccccc1	6	32	-12	17	0	10
COc1ccccc1-c1sc2cc3c(cc2c1-c1ccc(OCCN2CCOCC2)cc1)OCO3	.	47	.	.	-1	.
Cc1cccc(/C=C2/S/C(=N/N=C3\CC4CCC3(C)C4(C)C)NC2=O)c1 (configuration not stated)	6	35	-7	-8	9	125*
Cc1nnc2c3ccccc3c(Cl)nn12	-4	7	-3	2	0	11
O=C(Nc1ccc(OC(F)(F)F)cc1)C1CCCN(S(=O)(=O)c2cnc[nH]2)C1 (configuration not stated)	3	23	-1	-13	-2	99*
O/N=C/c1ccnc(SCc2ccc(Cl)cc2)n1	.	16	12	80*	4	4
CCCc1cc(=O)[nH]c(SCC(=O)Nc2sc(C(N)=O)c(C)c2C(=O)OCCOC)n1	1	17	.	94*	0	.
CSCC[C@H](NC(=O)c1nn(C)c(=O)c2ccccc12)c1nc2ccccc2[nH]1	-7	16	5	0	1	74*
CCOC(=O)/C(=C\c1ccc(OC(F)F)cc1)C1=Nn2c(nnc2-c2ccc(Cl)cc2)SC1	131*	.	?	100*	2	-20
CCn1nc(NS(=O)(=O)c2ccccc2)c2cc3cc(C)ccc3nc21	-2	-21	34	-11	7	8
O=C(/C=C/c1ccc(F)cc1)NC(=S)Nc1ccccc1	1	-5	-5	3	2	-1
O=c1c2cnn(-c3ccccc3)c2ncn1Cc1ccco1	-3	13	-6	0	0	1
SMILES	Beta apoptosis	Mdm2 MdmX PPI	Calb FLC	CSC inhib	MPTP block	SKKanGAS inh
CC(C)(C)NC(=O)C(c1ccc(-c2ccccc2)cc1)N(C[C@H]1CC[C@@H]([C@@H]2CC[C@H](CO)O2)O1)C(=O)c1ccc2ccccc2c1 (some centres not stated)	.	22	.	.	-2	.
CCn1c(C)c(C)c2cc(C(=O)N3CCc4ccccc4C3)ccc21	113*	49	-4	62	42	18
Cc1ccc(NC(=O)CCc2nnc3ccc(NCc4ccco4)nn23)nc1	-4	13	5	-16	-1	2
O=C1/C(=C/c2cccs2)SC(=S)N1CCC(=O)N1CCCCC1CCO (configuration not stated)	-22	37	7	-1	1	-3
COc1ccccc1OCC(=O)N/N=C/c1cccc2cccnc12	-2	19	2	-3	0	-1
COc1cccc(OCc2cc(C(=O)N(C)Cc3nc(C)cs3)no2)c1	.	-56	-4	-8	2	4
C#CCOCCOCCOCCNc1nc(N2CCN(C(=O)CCCCCCCCCCNC(=O)[C@H]([C@@H](C)CC)n3cc(CCCCN=C(N)N)nn3)CC2)nc(N2CCN(C(=O)CCCCCCCCCCNC(=O)[C@H](CO)n3cc(CCCCCN)nn3)CC2)n1	108*	4	.	18	20	.
CCn1c2ccccc2c2cc(NC(=O)c3ccc(C)c([N+](=O)[O-])c3)ccc21	36	40	-1	-3	6	36
COc1ccc2nc(N3C(=O)CC(Cc4ccc(Cl)cc4)C3=O)sc2c1 (configuration not stated)	-5	19	9	8	-3	-2
CCN(CC)CCN(C(=O)c1ccc2ccccc2c1)c1nc2ccc(OC)cc2s1	-2	26	99*	12	2	4
CCCCN(C)CCNC(=O)c1cc2c(-c3ccccc3F)nn(C)c2s1	97*	30	1	12	-1	5
CC(C)CN(C)C(=O)CCc1nnc(Cc2ccc(-c3ccccc3)cc2)o1	-5	19	4	-48	3	-6
CCC(C)Sc1ccc(-c2nc3cnccn3c2NC2CCCCC2)cc1 (configuration not stated)	15	15	5	126*	2	93*
Cc1cc(C)nc(NCCCc2ccccc2)n1	-1	-20	-29	0	-2	-4
O=C(CCC(=O)Nc1ccc(Br)cc1)N/N=C/c1cc([N+](=O)[O-])ccc1O	3	50	1	12	4	56*
CCC1(CC)NC(=O)N(CC(=O)NC(=O)NCc2ccccc2)C1=O	-11	26	0	0	0	-1
C=C(C)C(=O)OCC(O)COc1ccc(C(C)(C)c2ccc(OCC(O)COC(=O)C(=C)C)cc2)cc1 (configuration not stated)	104*	34	.	24	-3	6
Cc1cc(C)c2c(c1)-c1c(ssc1=S)C(C)(C)N2C(=O)CSc1nncn1C	5	17	5	-9	-1	-2
c1ccc(Nc2nc(-c3ccccn3)cs2)cc1	1	-159	?	7	0	100*
O=S(=O)(NCc1ccco1)c1ccc(S(=O)(=O)N2CCCCC2)cc1	0	-4	11	-2	0	0
CN(C)CCCNC(=O)C(=O)Nc1ccc2c(c1)N(S(=O)(=O)c1cccs1)CCC2	11	5	-4	.	-1	19
CCS(=O)(=O)c1cc([N+](=O)[O-])c(Sc2ccccc2NC(C)=O)s1	-9	-23	13	9	1	-11
CC(c1ccccc1)N1CCn2c(nc3cc(NS(C)(=O)=O)ccc32)C1 (configuration not stated)	-4	-3	109*	-5	0	-5
CCCCNc1nnc(SCC(=O)c2c(N)n(CCC)c(=O)[nH]c2=O)s1	0	14	.	-15	0	.
